Consider 14 molecules from article PMC12136788.

Positions count from the first letter of the chain named. The full ranking holds about 24,000 sequences; the median of “enrichment r” is about 0.99, and the highest 2% start at about 3.7. Many of the other results were omitted from the sample, so the highest values are more common in it than they were.

The labels stand for the following.
T1: UNK ZnF1-3 (human, UniProt Q9C0B0 31-174)
T1 sequence: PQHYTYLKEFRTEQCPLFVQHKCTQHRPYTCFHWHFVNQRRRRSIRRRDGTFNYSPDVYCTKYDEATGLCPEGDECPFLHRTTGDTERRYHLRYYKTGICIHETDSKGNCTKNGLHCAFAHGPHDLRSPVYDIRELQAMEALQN

B1: chr16:45382771:45382772:-_ENSMUSG00000022661_ENSMUST00000163230|mus_mus|mus_mus_mus_hu_True|38_108 (ssRNA)
RNA: GGGAGUUCUACAGUCCGACGAUCCUGAGUGUUAUUGUAAGACAAAUGGACAGGGAGGGCAUGCUUCUCAAAAAAUGUGAGCUAUUGUCUAAGACUAACAAUAUUGCUCUAGCUAUAAAAAUAAGUUAAAUGAAUAAGUUAAGACAACAGAGGAUUGAGCAUCA
B2: chr16:45382771:45382772:-_ENSMUSG00000022661_ENSMUST00000163230|mus_mus|mus_mus_mus_hu_True|38_88 (ssRNA)
RNA: B1 RNA with A27G, G30C, U31A, A33G, G36A, C50U
B3: chr7:149068622:149068623:-_ENSMUSG00000025139_ENSMUST00000001950|mus_hu|mus_mus_mus_hu_False|68_108 (ssRNA)
RNA: GGGAGUUCUACAGUCCGACGAUCGUGCAGGUACUGAGUGUGGCUUGUGGUCUGUCCUGGGUUAGAGCUGCUGGUAACACGGAACAUACCAUCUAGAACGUUCCAGUCCCGCCUGACACCUUCAUUCCCAAUGGAGAAGAAAUCCAACAGAGGAUUGAGCAUCA
B4: chr2:5814250:5814251:-_ENSMUSG00000025816_ENSMUST00000102981|mus_hu|mus_mus_mus_hu_True|58_58 (ssRNA)
RNA: GGGAGUUCUACAGUCCGACGAUCUUCCUUUCCGGUUUCUGAAUUUCUGGUAGAACUGCACAGAAUGGUUUGAUAACUUCUAAAAACUUGAUGCCCAUGGCUGCUGCUGGGGAGGCCCAGGGGGAAACCGCGGCCUCGGCGCUGCAACAGAGGAUUGAGCAUCA
B5: 97007495_97007615_238_CDS_ENSG00000121152_ENST00000240423|human|control|control (ssRNA)
RNA: GGGAGUUCUACAGUCCGACGAUCCAAUAAGCGAGGUGAGUCAGUGCUGAACUGCAGAUCAAAGACCCUCGAGCGCCUCCGCUGCAGCCGCUCCUUCUCAUCGUCAUUCUGAGGAAAGUCUUCGAGGACUGGGGUGCCAGGAAUCAACAGAGGAUUGAGCAUCA
B6: 96635784_96638769_164_5pUTR_ENSMUSG00000020876_ENSMUST00000107661|mouse|control|control (ssRNA)
RNA: GGGAGUUCUACAGUCCGACGAUCCCACAAGCCCAUGGGAAGGGCACAUAGGUGUUCGAGGAAGCUCUUCCGCCUGACAGAAAACCUGUCCCGUCCAUCAAGCAGCUGUUCUCAUUUUUCAGUCGGUAACCCACUCCUUUCACCCAACAGAGGAUUGAGCAUCA
B7: chr12:39756943:39756944:-_ENSG00000139116_ENST00000544797|hu_mus|hu_hu_hu_mus_False|28_68 (ssRNA)
RNA: GGGAGUUCUACAGUCCGACGAUCGGUUUGGCUGUUACCCCCAAGGGAAUCCUGCAAGAGUCUUGUCAGCUUGGAAUCUCUGUAAGGGACAUGGGUGGCUCUCUUGCUCUUGUCUCCCAAGGCGCUGAUUACAUUCCCAAGAGCCAACAGAGGAUUGAGCAUCA
B8: chr16:45382771:45382772:-_ENSMUSG00000022661_ENSMUST00000163230|mus_mus|mus_mus_mus_hu_True|38_78 (ssRNA)
RNA: B1 RNA with A27G, G30C, U31A, A33G, G36A, G57A, C66U
B9: chr19:16212804:16212805:+_ENSG00000167460_ENST00000300933|hu_mus|hu_hu_hu_mus_False|38_98 (ssRNA)
RNA: GGGAGUUCUACAGUCCGACGAUCAACAAUUCUGGAGAAGAACAUCAAUGUAACAUGGAACAGCAUUAAAGCUCAGUCAGAAGGCACAUGGGCAACAAUGACUAUUUCAGCAUUCUCGCUUGGAAUGCUUAAAGACAAUCUGUUCAACAGAGGAUUGAGCAUCA
B10: chr4:76721835:76721836:+_ENSG00000138768_ENST00000264904|hu_mus|hu_hu_hu_mus_True|18_28 (ssRNA)
RNA: GGGAGUUCUACAGUCCGACGAUCGUUUGGCUGGGGUUUCUGAGACGCUCUGGAAUAUAACUCAUGUUUGCUAAUAAAUCCUAGUUUCUCUAUGAAAUUCUCUUUGCAAUCCUCUUCUCAAUCAGUUUGCUUUAGUUUCUCUUUCAACAGAGGAUUGAGCAUCA
B11: chr4:76721835:76721836:+_ENSG00000138768_ENST00000264904|hu_mus|hu_hu_hu_mus_True|8_28 (ssRNA)
RNA: GGGAGUUCUACAGUCCGACGAUCGUUUGGCUGGGGUUUCUGAGACGCUCUGGAAUAUAACUCAUGUUUGCUAAUAAAUCCUAGUUUCUCUAUGAAAUUCUCUUUGCAAUCCUCUUCCUCUAUUAGUGUUUUAGCUUUCUCUUUCAACAGAGGAUUGAGCAUCA
B12: chr16:45382771:45382772:-_ENSMUSG00000022661_ENSMUST00000163230|mus_mus|mus_mus_mus_hu_True|38_48 (ssRNA)
RNA: B1 RNA with A27G, G30C, U31A, A33G, G36A, U87A
B13: chr16:45382771:45382772:-_ENSMUSG00000022661_ENSMUST00000163230|mus_mus|mus_mus_mus_hu_True|18_38 (ssRNA)
RNA: GGGAGUUCUACAGUCCGACGAUCCUGGGUCAUGUUAUAAGACAAAUGGACAGGGAGGGCAUGCUUCUCAAAAAAUGUGAGCUAUUGUCUAAGACUAACAAUAUUGCUCUAGCUAUAUAAAAAUAAGAAAUGAAUAAGUUAAGACAACAGAGGAUUGAGCAUCA
B14: chr16:45382771:45382772:-_ENSMUSG00000022661_ENSMUST00000163230|mus_mus|mus_mus_mus_hu_True|38_38 (ssRNA)
RNA: B1 RNA with A27G, G30C, U31A, A33G, G36A

This experiment concerns the target T1, UNK ZnF1-3. The experiment in a line: nsRBNS (natural sequence RNA bind-n-seq); RBNS binding buffer (assumed for nsRBNS): 25 mM Tris pH 7.5, 150 mM KCl, 3 mM MgCl2, 0.01% Triton X-100, 500 ug/ml BSA, 20 U/ml SUPERase-In, 4 C; UNK is unkempt and MSI1 is Musashi-1; names of the RNAs are library labels; protein concentration not given here; high values mean tight binding.
For B1, the binding signal was 8.75 enrichment R.
The molecule B2 registered a binding signal of 7.9 enrichment R.
Regarding B3, the binding signal worked out at 0.783 enrichment R.
B4: the binding signal was determined as 1.21 enrichment R.
Molecule B5 showed a binding signal of 1.1 enrichment R.
The value for B6 was 1.14 enrichment R.
B7 displayed a binding signal of 0.792 enrichment R.
Turning to B8, the binding signal worked out at 13.9 enrichment R.
As to B9, the binding signal is 1.15 enrichment R.
The value for B10 was 0.475 enrichment R.
Consider B11, for which the binding signal amounted to 0.588 enrichment R.
As for B12, the binding signal worked out at 8.11 enrichment R.
The value for B13 was 10.5 enrichment R.
Take B14: the binding signal turned out to be 16.7 enrichment R.
